Reference: PubChem BioAssay (NCATS)
Calls of active or inactive are those of the source. Calls come from the whole dose curve; as a rule, active = well fitted inhibition curve with a large enough effect; inconclusive = small, poorly fitted or top-dose-only effect; inactive = flat fitted curve, though single readings scatter.

Molecular target: DNA polymerase III PolC-type (Bacillus subtilis (strain 168)) (UniProt P13267)
Test: qHTS Validation Assay for the Inhibitors of DNA Replication in Gram-Positive Bacteria (AID 485295);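 note: reconstituted holoenzyme with PolC plus beta clamp SSB and primase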
Settings: Gram-positive bacterial DNA replication assay; series mostly up to 57.1 µM
Method: B Subtilis DNA polymerase III holoenzyme complex was assayed for DNA production by fluorescent detection of the double-stranded DNA product with PicoGreen dye. The holoenzyme complex was reconstituted from the following purified protein components: DNA Polymerase III, beta subunit processivity factor, SSB single-stranded DNA binding protein, and Primase. Single-stranded, circular M13Gori was used as a substrate with dNTPs and NTPs also supplied to the substrate reagent. Compounds from the NCGC collection were incubated with the holoenzyme mixture for […] at room temperature to allow binding to occur, and then the reaction was started by the addition of substrate. After 30 min incubation at room temperature, PicoGreen solution containing EDTA was added to stop the reaction and to visualize the double-stranded DNA produced. Reaction progress was measured in a ViewLux CCD imager in fluorescence intensity mode by using 480 nm excitation and 540 nm emission filter set.
1. Thaw screening compounds.
2. Label assay plates. Prepare pipette tips, reagent reservoirs, buffers and controls.
1. Thaw Enzymes, DNA template, Nucleotides and PicoGreen dye concentrate. Thawed enzymes are stable on ice for ~1
week. Other thawed components are stable indefinitely.
2. Prepare sufficient quantities of Enzyme, Substrate and PicoGreen Quench mixes (according to Table II). For the number of
compound plates being screened.
3. Ensure that the tip wash station reservoirs have clean water and turn on recirculating chiller so that the chilled deck position
1. Load 2 uL of EDTA controls (250 mM, Background, 100 % inhibition) and 2 uL of DMSO controls (Negative control, 0%
inhibition) in the screening plates (flat-bottomed black 384-well polypropylene, Greiner Bio-one).
2. Place Enzyme mix reservoir on the chiller position of the liquid handler deck. Make sure that chiller will maintain
temperature of Enzyme mix at 4degC. Substrate mix and PicoGreen Quench can be stored at room temp.
3. Program liquid handling robotics to dispense 18 uL of Enzyme mix into assay plates. Wash tips.
4. Aspirate and dispense 2 uL of compound from compound plates, mix and Incubate at room temperature for 10 minutes.
5. Aspirate 5 ul of Substrate mix, dispense into assay plates and mix by pipetting. Wash tips.
6. Incubate at room temperature (21 +/- 1 deg C) for 20 minutes.
7. Quench reactions by addition of 25 uL PicoGreen Quench mix and mix by pipetting (using HTS robotics or bulk reagent
dispenser such as a Multidrop or uFill). Keep plates in the dark or stacked until ready to read fluorescence.
8. Read fluorescence intensity of plates on plate reader using "Fluorescein (Ex 485 nm/ Em 535 nm, 0.1s)" setting.

Sequence of DNA polymerase III PolC-type (Bacillus subtilis (strain 168)) (P13267 whole entry, looked up): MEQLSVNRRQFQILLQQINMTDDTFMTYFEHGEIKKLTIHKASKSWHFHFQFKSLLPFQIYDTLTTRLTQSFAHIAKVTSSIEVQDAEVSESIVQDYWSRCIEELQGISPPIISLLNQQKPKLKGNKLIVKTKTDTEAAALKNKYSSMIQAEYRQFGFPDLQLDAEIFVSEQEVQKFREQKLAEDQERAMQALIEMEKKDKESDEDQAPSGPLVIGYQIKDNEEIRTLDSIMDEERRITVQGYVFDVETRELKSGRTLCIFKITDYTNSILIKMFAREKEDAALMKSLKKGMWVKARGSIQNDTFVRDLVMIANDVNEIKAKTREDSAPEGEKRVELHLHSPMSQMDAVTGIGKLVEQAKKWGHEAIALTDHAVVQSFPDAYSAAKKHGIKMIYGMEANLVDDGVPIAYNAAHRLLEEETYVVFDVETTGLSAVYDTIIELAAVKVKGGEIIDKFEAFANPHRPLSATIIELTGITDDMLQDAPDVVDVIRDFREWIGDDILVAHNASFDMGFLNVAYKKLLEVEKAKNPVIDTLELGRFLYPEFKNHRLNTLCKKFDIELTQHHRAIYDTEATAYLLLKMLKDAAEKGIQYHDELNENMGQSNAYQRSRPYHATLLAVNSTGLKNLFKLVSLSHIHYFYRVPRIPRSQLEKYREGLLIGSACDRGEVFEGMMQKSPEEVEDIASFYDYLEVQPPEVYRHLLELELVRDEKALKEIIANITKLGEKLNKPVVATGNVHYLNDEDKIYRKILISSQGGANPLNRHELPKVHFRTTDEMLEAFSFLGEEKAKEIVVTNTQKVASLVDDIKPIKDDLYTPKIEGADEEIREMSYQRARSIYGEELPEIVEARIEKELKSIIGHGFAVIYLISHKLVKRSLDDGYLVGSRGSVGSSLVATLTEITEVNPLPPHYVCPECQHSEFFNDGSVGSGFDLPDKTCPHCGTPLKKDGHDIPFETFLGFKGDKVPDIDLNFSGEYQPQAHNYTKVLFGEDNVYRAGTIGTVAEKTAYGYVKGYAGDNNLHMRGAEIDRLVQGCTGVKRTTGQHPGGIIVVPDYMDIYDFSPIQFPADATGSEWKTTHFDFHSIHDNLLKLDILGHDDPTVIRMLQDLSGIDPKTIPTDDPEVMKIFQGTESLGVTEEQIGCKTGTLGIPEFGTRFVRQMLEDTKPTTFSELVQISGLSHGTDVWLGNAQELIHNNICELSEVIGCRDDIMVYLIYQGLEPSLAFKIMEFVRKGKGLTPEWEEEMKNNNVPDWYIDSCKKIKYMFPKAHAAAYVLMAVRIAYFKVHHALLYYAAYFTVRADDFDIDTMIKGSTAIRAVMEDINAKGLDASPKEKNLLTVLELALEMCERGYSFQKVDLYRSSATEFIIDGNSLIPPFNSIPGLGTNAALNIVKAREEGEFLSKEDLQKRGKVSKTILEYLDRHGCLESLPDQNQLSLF

Row | Structure (SMILES) | outcome
1 | O=[N+]([O-])c1ccc(-c2nc(-c3ccc(F)cc3)c(-c3ccncc3)[nH]2)cc1 | inactive
2 | C[N+](C)(C)CCO | inactive
3 | CCN(CC)CCNC(=O)c1ccc(NS(C)(=O)=O)cc1 | inactive
4 | O=C1NC(c2cccc([N+](=O)[O-])c2)=CCN1c1ccccc1O | inactive
5 | N[C@@H](Cn1ccc(=O)c(O)c1)C(=O)O | inactive
6 | Cn1cnc2c(NCc3ccccc3)nc(NCCO)nc21 | inactive
7 | NC(N)=NCCCCN=C(N)N | inactive
8 | Brc1ccc([C@H]2CN3CCSC3=N2)cc1 | inactive
9 | Cc1nn(-c2ccccc2)c(C)c1/C=N/N1CCN(Cc2ccccc2)CC1 | inactive
10 | COC(=O)C1=CO[C@@H](O)[C@@H]2C(CO)=CC[C@H]12 | inactive
11 | O=C1NC(=O)/C(=C/c2ccc3c(c2)OC(F)(F)O3)S1 | inactive
12 | COc1ccccc1N1CCN(CCN2C(=O)CC3(CCCC3)CC2=O)CC1 | inactive
13 | CN(C)c1cc2c(Nc3ccc4c(cnn4Cc4ccccc4)c3)ncnc2cn1 | inactive
14 | Clc1ccc2c(c1)N=C(N1CCNCC1)c1ccccc1N2 | inactive
15 | CC(C)N(CCC(=O)c1ccc2ccccc2c1)Cc1ccccc1 | inactive
16 | Nc1ncnc2n[nH]c(Nc3ccc(F)cc3)c12 | inactive
